# PI4K2A block: blocks human PI4K2A kinase activity | purified PI4K2A, ADP-Glo luminescence, 1 h; hits give low values | 420,000 compounds, 0.13% hits | activity change, negative = inhibition, % at 76.9 µM | AID 1346378; in the data active means activity change below about -50%; inconclusive means mostly about -30% to -49%
# Target sequence (Q9BTU6 whole entry, looked up): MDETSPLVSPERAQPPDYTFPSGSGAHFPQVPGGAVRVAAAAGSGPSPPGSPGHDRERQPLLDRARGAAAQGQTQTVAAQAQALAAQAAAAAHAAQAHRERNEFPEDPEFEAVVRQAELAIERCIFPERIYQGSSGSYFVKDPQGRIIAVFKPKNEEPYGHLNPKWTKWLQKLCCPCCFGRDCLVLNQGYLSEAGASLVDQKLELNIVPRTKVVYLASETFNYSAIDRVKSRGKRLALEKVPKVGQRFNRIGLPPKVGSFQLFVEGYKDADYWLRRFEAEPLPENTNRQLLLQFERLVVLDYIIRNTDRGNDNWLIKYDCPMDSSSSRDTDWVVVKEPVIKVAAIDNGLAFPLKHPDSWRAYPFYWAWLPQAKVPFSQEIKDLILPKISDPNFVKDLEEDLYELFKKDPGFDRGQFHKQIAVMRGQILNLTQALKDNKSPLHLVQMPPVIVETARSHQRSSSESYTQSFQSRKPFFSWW
#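 In this quantitative HTS, ADP production by PI4K2A was quantified luminescently after 1 h at ambient temperature; 100 microM adenosine served as plate-quality control.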
# LDHA block: inhibitors of human lactate dehydrogenase A. P00338. purified LDHA, NADH/diaphorase-resazurin fluorescence; hits give low values. activity change, % (values are at about 110 or 230 µM). 480,000 compounds, 0.15% hits. AID 1347041; in the data active means activity change below about -30%; inconclusive means mostly about -25% to -30%
#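 Enzyme activity of human lactate dehydrogenase 5 (2 nM; 0.06 mM NADH, 0.2 mM pyruvate, 5 min, RT) is measured via a resazurin/diaphorase fluorescence readout of residual NADH.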
# D3 antag: blocks the human D3 dopamine receptor. D3R cells, DiscoveRx beta-arrestin luminescence, antagonist mode; hits give low values. max response, negative = inhibition, %. 360,000 compounds, 2.5% hits. AID 652054; in the data active means max response below about -50%; inconclusive means no clear call, values can overlap the other calls
#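 Cells expressing the human receptor were seeded at 1500 cells/well, incubated overnight at 37 degrees C in 5% CO2, then exposed to library compounds with dopamine controls for 90 minutes at 37 degrees C before luminescent detection.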
# pAkt inh: blocks phosphorylation of Akt; Neuro2A IGF-stimulated pAkt S473 HTRF, 20 min; hits give low values; activity change, % for hits at 50 µM; 360,000 compounds, 0.32% hits; in the data active means activity change below about -80%; inconclusive means mostly about -51% to -80%
#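 Neuro2A cells (4,500/well, DMEM with 0.5% FBS) were treated with compound at a single 50 µM final concentration, stimulated with 6 nM IGF for 20 min at 37 °C, and lysed. Phospho-Akt Ser473 was read by HTRF as 665/615 ratio ×10^4.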
# D3 ag: activates the human D3 dopamine receptor; 410,000 compounds, 0.58% hits; max activation, %; AID 652048; D3R DiscoveRx beta-arrestin cells, luminescence, 90 min; P35462; in the data active means max activation above about 30%
#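 Cells at 1500/well, incubated overnight, then treated with pinned compounds (dopamine as control) for 90 min at 37 degrees C. DiscoveRx reagent added for 30 - 60 minutes at room temperature; luminescence read.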
# RGS4 inhibitor: inhibitors of human regulator of G protein signaling 4. Transcreener GDP fluorescence polarization, RGS4-accelerated GTP hydrolysis. P49798. Potency, µM (series often up to 114 µM), hits mostly inhibitors. 390,000 compounds, 0.039% hits. AID 504845; active means well fitted inhibition curve with a large enough effect; inconclusive means small, poorly fitted or top-dose-only effect; inactive means no such curve, though single readings can be large or run the other way; further: nearly all actives have a fitted effect of over 75% in size
# Target sequence (P49798 whole entry, looked up): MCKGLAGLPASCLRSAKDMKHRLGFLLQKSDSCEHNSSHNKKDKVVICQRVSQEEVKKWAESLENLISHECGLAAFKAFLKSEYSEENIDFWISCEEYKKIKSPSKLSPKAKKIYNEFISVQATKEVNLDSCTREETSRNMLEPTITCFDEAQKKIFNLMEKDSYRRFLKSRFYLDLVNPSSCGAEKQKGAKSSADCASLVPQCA
#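 MLSMR compounds (23 nl, pin-transferred) preincubated 10 min at room temperature with a 500nM (2x) first reagent, then RGS4 at 900nM (2x) plus Transcreener GDP mix added; fluorescence polarization (620/688 nm) read before and after 90 min at 30 °C.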
# Hits are given with their value; 0 = inactive; ? = inconclusive; - = not tested or not shown; ! = repeats disagree; [ ] = remark or other dose. Most compounds without a hit are left out; they make up all but 2.8% or so of the library.
SMILES,PI4K2A block,LDHA block,D3 antag,pAkt inh,D3 ag,RGS4 inhibitor
N#Cc1nc(-c2ccc(S(=O)(=O)N3CCCCC3)cc2)oc1NCc1ccc2c(c1)OCO2,-,0,-,-,-,-
CC(C)(C)n1nnnc1C(c1ccccc1)N1CCCN(Cc2ccc(F)cc2)CC1 (configuration not stated),0,0,-105,0,0,-
Cc1nc(-c2ccc(CNC(=O)NCc3ccccc3)s2)cs1,-,0,-,-,-,-
Cc1ccc(Nc2n[nH]c(=S)s2)cc1,0,0,-51,0,0,-
O=[N+]([O-])c1c(NCCCO)cc(Sc2nc3ccccc3s2)c2nonc12,?,0,-89.9,0,0,?
Cc1cc(C)cc(OC(=O)CS(=O)c2ccc(C(F)(F)F)cc2[N+](=O)[O-])c1 (configuration not stated),0,0,-73.3,0,0,0
Cc1ccc(C)c2[nH]c(=O)c(C(c3nnnn3C(C)(C)C)N3CC=C(c4ccc(F)cc4)CC3)cc12 (configuration not stated),0,0,-51.4,0,0,0
c1cc(CN2CCN(C3CCCCCC3)CC2)ccn1,0,0,0,0,0,0
CCc1cc2c(=O)c(-c3cnn(-c4ccccc4)c3)c(C)oc2c(CN2CCCCC2)c1O,0,0,0,0,37,0
O=c1[nH]cccc1NS(=O)(=O)c1ccccc1F,-,0,-,-,-,-
Cc1cc(C)c(S(=O)(=O)N2CCC(C(N)=O)CC2)cc1C,0,0,0,0,0,0
OCCCc1nc2ccccc2n1CCOc1ccccc1,0,0,0,0,0,0
Cc1nc2scc(-c3ccc(C(C)(C)C)cc3)c2c(=O)n1N,0,0,0,0,30.5,0
CCCCCCCCCCCC(=O)NC(C(=O)OCC)C(O)c1cccc([N+](=O)[O-])c1 (configuration not stated),0,0,0,0,32.3,0
CC(C)(C)c1cccc(P(=O)(c2ccccc2)c2ccccc2)c1O,0,0,0,0,0,0
CC(=O)N1CCN(C(=O)c2oc3ccccc3c2C)CC1,0,0,0,0,0,0
CCn1c(O)c(C2=c3ccccc3=NC2=O)c2cc(Br)ccc21,0,0,-80,0,0,0
COc1ccc(-c2sc(Nc3ccccc3)n[n+]2-c2ccc(F)cc2)cc1Br,0,0,0,0,0,0
Cc1ccc(CN2CCC(C)(Oc3ccc(Cl)cc3)C2)cc1 (configuration not stated),0,0,-94.7,0,0,-
O=C(CSc1ncnc2sc3c(c12)CCCC3)Nc1ccc(Cl)cn1,-,0,-,-,-,-
Cc1ccc(C(C)C)c(OCC(O)CN2CCc3ccccc3C2)c1 (configuration not stated),0,0,?,0,0,0
O=C(CCC(=O)N1CCN(c2cccc(Cl)c2)CC1)N1CCN(c2ccccc2)CC1,0,0,0,0,0,0
Clc1ccc2c(c1)C(N1CCNCC1)=Nc1ccccc1O2,0,0,-117.4,0,0,0
Cc1cc(/C=C2\SC(=S)NC2=O)c(C)n1-c1cccc(O)c1,0,0,?,0,0,0[11.4 µM]
COc1cc(CN2CCCCCC2c2cccc(F)c2)ccc1OCC(N)=O (configuration not stated),-,0,-,-,-,-
SMILES,PI4K2A block,LDHA block,D3 antag,pAkt inh,D3 ag,RGS4 inhibitor
N#Cc1nc(-c2ccco2)oc1N1CCN(C(=O)CCCN2C(=O)NC3(CCCC3)C2=O)CC1,-,0,-,-,-,-
COc1cccc(CN(C)C(=O)CCc2ncc(-c3ccc(F)cc3)o2)c1OC,-,0,-,-,-,-
CCOc1ccc(NC(=O)c2ccc(C#Cc3ccccc3)cc2)cc1,-,0,-,-,-,-
Cc1cc(=O)oc2cc(OCC(=O)N3CCc4sccc4C3c3ccccc3)ccc12 (configuration not stated),-,0,-,-,-,-
O=C1CCCN1C(=O)COc1ccccc1[N+](=O)[O-],0,0,0,0,38,0
CC(=O)NC(CC(=O)NC(C)c1ccc(Cl)cc1Cl)c1ccccc1 (configuration not stated),0,0,-50.7,0,0,0
C/C(=N\NC(=O)c1ccc(Cl)c(Cl)c1)c1ccccn1,0,0,?,0,0,0
COc1ccc(N2C(=O)C(Cl)=C(N(CCO)Cc3ccccc3)C2=O)cc1,0,0,?,-111.6%,0,0
CC(=O)Nc1ccccc1OCC(=O)c1ccc2c(c1)OCO2,0,0,0,0,46.6,0
CNC(=O)c1ccc2nc(-c3ccco3)c(-c3ccco3)nc2c1,-,0,-,-,-,?
COc1cc(S(=O)(=O)N2CCOCC2)ccc1NC(=O)COC(=O)CC12CC3CC(CC(C3)C1)C2,0,0,-52.7,0,0,0
Cc1ccc(NC(=O)CSc2nnc(C)c(=O)n2N)c(C)c1,0,-37,0,0,0,0
COc1cccc(-c2ccc(-c3noc(-c4cccs4)n3)c(OC)n2)c1,0,-38,0,?,0,?
CCCCNC(=O)c1onc(CSc2ccc(Cl)cc2)c1C(=O)NCCCC,0,0,0,0,0,0
CN1CCc2c(sc(/N=C/c3c[nH]c4ccccc34)c2C#N)C1,0,0,?,0,0,0
O=C(NC(c1ccc(-c2ccccc2)cc1)c1cnccn1)C1CCN(Cc2ccc3c(c2)OCO3)CC1 (configuration not stated),0,0,-65.8,0,0,-
CC(=O)Oc1ccc2oc(/C=C/N(C)C)c([N+](=O)[O-])c2c1,0,0,-80,-,0,0
CCNC(=S)NNC(=O)c1cccn(Cc2ccc(Cl)cc2Cl)c1=O,0,0,-59,0,0,0
CC(O)CNCCOc1ccccc1OCc1ccccc1 (configuration not stated),0,0,-79.7,0,0,0
COc1ccc(CN2CC(COCc3ccccc3)Oc3ccccc3S2(=O)=O)cc1 (configuration not stated),0,0,0,0,40.9,0
N#Cc1ccc(CNc2ccccc2C(N)=O)cc1,-,0,-,-,-,-
COC(=O)c1ccc(Oc2coc3cc(OC(=O)c4ccccc4Br)ccc3c2=O)cc1,-,0,-,-,-,-
O=C(O)c1ccc2c(c1)c(C(C(=O)O)N1CCCC1)cn2Cc1ccccc1 (configuration not stated),-,0,-,-,-,-
CCOc1ccc(NC(=O)COC(=O)c2nn(C)c(=O)c3ccccc23)cc1,-,0,-,-,-,-
CCN(Cc1ccccc1)C(=O)C1CCN(Cc2ccc(SC)cc2)CC1,0,0,0,0,0,0
SMILES,PI4K2A block,LDHA block,D3 antag,pAkt inh,D3 ag,RGS4 inhibitor
CC(C)CN(c1ccccc1)S(=O)(=O)c1nnc(NC(=O)c2ccco2)s1,0,0,-86.4,0,0,0
Cc1ccc(NC(NC(=O)c2ccc(Br)cc2)C(Cl)(Cl)Cl)cc1 (configuration not stated),-,0,-,-,-,-
CCOC(=O)c1cnc(SCC(=O)Nc2cccc(Br)c2)nc1N,-,0,-,-,-,-
COc1ccc(OC)c(NC(=O)Cn2c(CCC(=O)O)ccc2-c2ccccc2)c1,0,0,0,0,0,0
Cc1ccc(SCc2cn3c(C)csc3n2)cc1,0,0,-53,0,0,0
O=C(c1cc2ccccc2o1)N1CCN(CCOc2ccccc2)CC1,0,0,0,0,57.6,0
N#C/C(=C\c1cccc2ccccc12)c1nc2ccccc2[nH]1,-,0,-,-,-,-
Cc1oc(-c2ccccc2F)nc1CN1CCC(C(=O)NC2CC2)CC1,0,0,0,-,0,0

# Screens (PubChem)
